Assay [1] in a line: Cell Viability - SK-N-SH (AID 435; calls by dose curve;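 also: potency is read from the fitted curve at half-maximal effect; compound exposure lasted 40 h at 37 °C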). The settings on record: SK-N-SH neuroblastoma cell viability qHTS. In outline: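 SK-N-SH human neuroblastoma cells (1500/well) were exposed to compounds in complete medium for 40 h at 37 °C, and intracellular ATP was then measured by CellTiter-Glo luminescence. AC50 was taken from Hill fits, normalized to DMSO and 100 uM tamoxifen.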
In general terms: qHTS replaces the single test concentration by a dilution series.

A short description of assay [2]: MultiTox-Fluor Cytotoxicity Assay - LYMP1-001 - Live Cells (AID 947).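 Also: 0% = DMSO only and full inhibition = tetraoctylammonium bromide control.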 The settings on record: LYMP1-001 lymphoblastoid cells, live-cell protease fluorescence viability; series mostly up to 92.2 µM.
Assay [3] is described as follows: MultiTox-Fluor Cytotoxicity Assay - LYMP1-002 - Live Cells (AID 955).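 Also: cells exposed to compound for 16 hours; % is scaled to controls: 0 for no effect and ±100 for the full control effect.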 Conditions: LYMP1-002 lymphoblastoid live-cell protease fluorescence viability; series mostly up to 46.1 µM. In outline:
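Cells were seeded at 2500 per well and incubated 5 hr. Compounds were then added for 16 hr at 37 C, followed by MultiTox-Fluor reagent for 60 min at room temperature and fluorescence reading of viable-cell protease signal.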

Assay [4] is described as follows: Cell Viability - LYMP2-023 (AID 975).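 Also: cellular ATP measured by luciferase luminescence as viability proxy; plate controls were DMSO only for no effect and 92 µM tetraoctylammonium bromide control for full effect; nearly all actives have a fitted effect of over 55% in size.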 The settings on record: LYMP2-023 lymphoblastoid cell viability; series mostly up to 92.2 µM. Put shortly: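 Steps: seed 2500 human lymphoblastoid cells per well, incubate 5 hr at 37 C, add compound for 24 hr at 37 C, add CellTiter-Glo, hold 30 min at room temperature, read luminescence. AC50 derived by Hill modelling.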
The nature of assay [5]: Cell Viability - LYMP2-007 (AID 979).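 Also: cells exposed to compound for 24 h before reading; 0% = DMSO only and the negative end = 92 µM tetraoctylammonium bromide; nearly all actives have a fitted effect of over 60% in size.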 Conditions: LYMP2-007 lymphoblastoid cell viability; series mostly up to 92.2 µM. Put shortly:
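Cells are seeded at 2500 per well and rested 5 hr. Compounds are then added over a concentration series for 24 hr at 37 C. CellTiter-Glo is added for 30 min at room temperature before luminescence reading.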

Assay [6] in a line: Cell Viability - LYMP2-022 (AID 987).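 Also: 0% = DMSO alone and full effect = tetraoctylammonium bromide at 92 µM; nearly all actives have a fitted effect of over 55% in size.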 Conditions: LYMP2-022 lymphoblastoid cell viability; series mostly up to 92.2 µM. Put shortly: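 Cells were seeded at 2500 per well, rested 5 hr at 37 C, and treated with titrated compounds for 24 hr at 37 C. Cellular ATP was then quantified by luciferase luminescence, and AC50 values were derived from Hill-modelled concentration-response curves.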

For assay [7], the target named is Glucocorticoid receptor (Homo sapiens) (UniProt P04150). In words: qHTS assay for small molecule agonists of glucocorticoid receptor signaling (AID 588532; active = well fitted curve in the direction sought with a large enough effect in the signal ratio, with a control signal flat; the % refers to the signal ratio;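 also: 100% = dexamethasone at 0.1 µM and 0% = DMSO only wells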). Conditions: HeLa MMTV-bla, beta-lactamase ratio, agonist, 18 h; stronger effect = higher value; percent of dexamethasone control, DMSO zero. In outline:
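Stimulation of a glucocorticoid response element-driven beta-lactamase gene was measured in HeLa cells. Responses were scaled between DMSO basal and 0.1 uM dexamethasone, then fitted for half-maximal stimulation.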

Assay [8] shares this target. The assay is described as follows: qHTS assay for small molecule antagonists of glucocorticoid receptor signaling (AID 588533; active = well fitted inhibition curve with a large enough effect in the signal ratio, with a control signal flat, not every such curve was filed as active; the % refers to the signal ratio;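 also: cells stimulated with 2 nM dexamethasone as agonist; % is scaled to controls: 0 for no effect and ±100 for the full control effect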). The settings on record: HeLa MMTV-bla, GRE beta-lactamase ratio, antagonist mode, 18 h; series mostly up to 76.8 µM. Put shortly: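 Antagonist-mode qHTS: compound titrations added to GRE-bla HeLa cells, then dexamethasone 2 nM final; 18 h, 37 C. CCF4 FRET fluorescence normalized to dexamethasone and DMSO; IC50 from Hill fit.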

Assay [9] can be described thus: qHTS assay for small molecule antagonists of peroxisome proliferator-activated receptor delta signaling (AID 588535).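 Also: cells co-treated with a PPAR-delta agonist as stimulator during compound exposure.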 The settings on record: HEK293T PPARd-UAS-bla, beta-lactamase FRET ratio, 18 h; 460 nm channel. Put shortly: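 Inhibition of PPAR-delta response element-driven beta-lactamase expression is measured in HEK293T cells exposed to a compound titration series for 18 hrs at 37 C. Half-maximal inhibition comes from Hill equation fitting.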

Assay [10] deals with Peroxisome proliferator-activated receptor gamma (Homo sapiens) (UniProt P37231). The assay is described as follows: qHTS assay for small molecule antagonists of peroxisome proliferator-activated receptor gamma signaling (AID 588537; active = well fitted inhibition curve with a large enough effect in the signal ratio, with a control signal flat, not every such curve was filed as active; the % refers to the signal ratio;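 also: reporter cells co-stimulated with 50 nM rosiglitazone agonist during compound treatment; % of control where 0% means no effect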). The settings on record: HEK293 PPARg-UAS-bla, beta-lactamase ratio, antagonist mode; series mostly up to 76.8 µM. In outline: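 Compounds are tested as concentration series for inhibition of rosiglitazone-driven (50 nM) reporter expression in GeneBLAzer PPAR-gamma-UAS-bla HEK293 cells. After 16 h at 37 C, CCF4 substrate is added for 2 h at room temperature and blue/green fluorescence is measured.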
Chain of Peroxisome proliferator-activated receptor gamma (Homo sapiens) (P37231 whole entry, looked up): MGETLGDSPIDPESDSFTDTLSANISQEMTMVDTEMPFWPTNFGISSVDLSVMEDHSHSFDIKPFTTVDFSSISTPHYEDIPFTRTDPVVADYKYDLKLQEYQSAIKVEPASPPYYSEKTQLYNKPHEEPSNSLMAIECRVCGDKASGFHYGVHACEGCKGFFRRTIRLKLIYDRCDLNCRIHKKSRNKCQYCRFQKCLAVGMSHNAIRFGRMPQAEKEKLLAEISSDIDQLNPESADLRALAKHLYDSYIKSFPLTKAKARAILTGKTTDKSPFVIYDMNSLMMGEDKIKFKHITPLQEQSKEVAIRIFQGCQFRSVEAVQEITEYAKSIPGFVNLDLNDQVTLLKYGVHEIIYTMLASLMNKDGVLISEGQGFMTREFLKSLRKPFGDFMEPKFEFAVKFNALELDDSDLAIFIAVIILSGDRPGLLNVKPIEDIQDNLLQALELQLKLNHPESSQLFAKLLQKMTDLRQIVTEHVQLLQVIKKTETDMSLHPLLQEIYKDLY

Assay [11] concerns the target Thyroid hormone receptor beta (Homo sapiens) (UniProt P10828). The assay is described as follows: qHTS assay for small molecule antagonists of thyroid hormone receptor beta signaling (AID 588547; active = well fitted inhibition curve with a large enough effect in the signal ratio, with a control signal flat, not every such curve was filed as active; the % refers to the signal ratio;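 also: cells stimulated with 0.4 nM T3 agonist during compound exposure; % is scaled to controls: 0 for no effect and ±100 for the full control effect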). Conditions: TR-UAS-bla HEK293, beta-lactamase ratio, antagonist mode, 18 h. In outline:
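TR-UAS-bla GripTite HEK293 cells in 2% charcoal/dextran FBS medium were preincubated 4 h at 37 C, given compound (0.59 nM to 92 uM) plus 0.4 nM T3 (final) for 18 h, then CCF4 for 2 h at RT; Hill fit gave IC50.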

Assay [12] deals with Voltage-gated inwardly rectifying potassium channel KCNH2 (Homo sapiens) (UniProt Q12809). In words: qHTS Assay for Small Molecule Inhibitors of the Human hERG Channel Activity (AID 588834).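 Also: top concentration of the series differs between compounds; % is scaled to controls: 0 for no effect and ±100 for the full control effect; lower thallium flux fluorescence means stronger hERG block; nearly all actives have a fitted effect of over 50% in size.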 The settings on record: U2OS BacMam hERG, FluxOR thallium flux fluorescence; series mostly up to 92.2 µM. Put shortly:
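In hERG-transduced U2OS cells, dye-loaded for 1 hr at room temperature in dark, test compounds incubated 10 min at 37 °C before thallium stimulation. AC50 values derived by Hill modelling of concentration-response.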

Assay [13] in a line: Cell Viability - LYMP2-001 (AID 921).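 Also: 0% = DMSO only and full inhibition = tetraoctylammonium bromide control wells; nearly all actives have a fitted effect of over 70% in size.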 Conditions: LYMP2-001 lymphoblastoid cell viability; series mostly up to 92.2 µM. Put shortly: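 Human lymphoblastoid cells (Coriell), 2500 per well, were preincubated 5 hr at 37 C, then exposed to compounds in complete medium for 24 hr at 37 C. Cellular ATP was read by CellTiter-Glo luminescence; AC50 from Hill fits of concentration-response data.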

Assay [14] can be described thus: Cell Viability - LYMP1-003 - Assay at 40 hr (AID 964). Also: nearly all actives have a fitted effect of over 60% in size. Also: potency is read from the fitted curve at half-maximal effect. The settings on record: LYMP1-003 lymphoblastoid viability; series mostly up to 92.2 µM. In outline:
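Luminescent ATP signal (CellTiter-Glo) served as the viability read-out after 40 hr compound treatment of human lymphoblastoid LYMP1-003 cells at 37 C. Decreases in ATP were fitted with the Hill equation to give AC50.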

The nature of assay [15]: Cell Viability - LYMP2-025 (AID 976).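 Also: plate controls were DMSO only for no effect and tetraoctylammonium bromide control for full effect.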 Conditions: LYMP2-025 lymphoblastoid cell viability; series mostly up to 92.2 µM. Put shortly:
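Acute cytotoxicity is scored as a concentration-dependent fall in intracellular ATP, measured by luciferase luminescence, in human lymphoblastoid LYMP2-025 cells exposed to compound for 24 hours at 37 C. AC50 values come from standard Hill fits.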

Assay [16] concerns the target Bile acid receptor (Homo sapiens) (UniProt Q96RI1). The assay is described as follows: qHTS assay for small molecule antagonists of farnesoid X receptor signaling (AID 588526; calls by dose curve; also: % is scaled to controls: 0 for no effect and ±100 for the full control effect). The settings on record: HEK293T FXR-UAS-bla, beta-lactamase ratio, antagonist mode; series mostly up to 76.7 µM. In outline:
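Concentration-response titrations were fitted to the Hill equation for half-maximal inhibition and maximal response, with data normalised to 50 uM chenodeoxycholic acid and DMSO control wells. Cells: FXR-UAS-bla HEK293T, dialyzed FBS.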

Assay [17] is described as follows: Cell Viability - BJ (AID 421; calls by dose curve;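 also: potency is read from the fitted curve at half-maximal effect; cells exposed to compound for 40 hours at 37 °C before readout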). Conditions: BJ fibroblast viability, qHTS. In outline:
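Quantitative HTS: ATP depletion in BJ cells after 40 hr compound exposure in complete culture medium, detected with CellTiter-Glo; AC50 from standard Hill fits.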

Assay [18] concerns the target Mitogen-activated protein kinase 10 (Mus musculus) (UniProt Q61831). The assay is described as follows: JNK3 AlphaScreen Assay (AID 530; active = well fitted curve in either direction with a large enough effect, not every such curve was filed as active). The settings on record: JNK3 lysate, c-Jun phosphorylation; series mostly up to 11.4 µM. In outline:
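Phosphorylation of biotinylated GST-cJun(1-79) at Ser73 is measured by AlphaScreen proximity luminescence. Enzyme is JNK3 in HepG2 lysates activated with interleukin-1beta and tumor necrosis factor alpha; ATP is 10 uM final.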
Background: Alpha assays give light when donor and acceptor beads are brought close together.

The nature of assay [19]: Cell Viability - LYMP2-019 (AID 973).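 Also: 0% = DMSO alone and full effect = 92 µM tetraoctylammonium bromide; nearly all actives have a fitted effect of over 55% in size.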 The settings on record: LYMP2-019 lymphoblastoid cell line viability; series mostly up to 92.2 µM. Put shortly: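 Cytotoxicity is scored as a concentration-dependent drop in cellular ATP after cells (2500/well) receive compound for 24 hr at 37 C. Tetraoctylammonium bromide serves as positive control.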
Assay [20] can be described thus: Cell Viability - LYMP2-018 (AID 985).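 Also: compound exposure lasted 24 hr at 37 °C; plate controls were DMSO only for no effect and tetraoctylammonium bromide at 92 µM for full effect; nearly all actives have a fitted effect of over 50% in size.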 The settings on record: LYMP2-018 lymphoblastoid cells, viability (qHTS); series mostly up to 92.2 µM. Put shortly: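 Seed 2500 lymphoblastoid cells per well, incubate 5 hr at 37 C, add compound and incubate 24 hr at 37 C, add CellTiter-Glo, wait 30 min at room temperature, then read luminescence.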

Molecules are shown by their SMILES. Where “and” joins values, the source holds several entries; their conditions need not be identical. Identical values can stand only once. Results filed as inconclusive are left out. Calls of active or inactive are those of the source. Unless noted, calls follow the shape of the dose curve; as a rule, active = well fitted curve in the direction sought with a large enough effect; inconclusive = small, poorly fitted or top-dose-only effect, or another doubt; inactive = no such curve, though single readings can be large; an effect the other way counts as inactive or inconclusive.

The results in this text go back to PubChem BioAssay (NCATS).

Chain of Bile acid receptor (Homo sapiens) (Q96RI1 whole entry, looked up): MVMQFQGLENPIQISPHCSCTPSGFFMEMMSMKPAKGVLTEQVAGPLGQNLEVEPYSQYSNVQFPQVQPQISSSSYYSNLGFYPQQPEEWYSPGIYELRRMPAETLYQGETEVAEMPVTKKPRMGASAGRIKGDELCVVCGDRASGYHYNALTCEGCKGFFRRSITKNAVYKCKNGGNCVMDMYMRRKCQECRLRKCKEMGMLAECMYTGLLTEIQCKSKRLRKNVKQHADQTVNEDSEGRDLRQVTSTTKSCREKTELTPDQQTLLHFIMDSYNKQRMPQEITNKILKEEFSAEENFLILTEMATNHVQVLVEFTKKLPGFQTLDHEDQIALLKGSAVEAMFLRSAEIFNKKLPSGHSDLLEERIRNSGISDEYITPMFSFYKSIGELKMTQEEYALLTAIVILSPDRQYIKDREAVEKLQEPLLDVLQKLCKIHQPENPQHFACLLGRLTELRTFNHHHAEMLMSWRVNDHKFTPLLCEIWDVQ
Chain of Voltage-gated inwardly rectifying potassium channel KCNH2 (Homo sapiens) (Q12809 whole entry, looked up): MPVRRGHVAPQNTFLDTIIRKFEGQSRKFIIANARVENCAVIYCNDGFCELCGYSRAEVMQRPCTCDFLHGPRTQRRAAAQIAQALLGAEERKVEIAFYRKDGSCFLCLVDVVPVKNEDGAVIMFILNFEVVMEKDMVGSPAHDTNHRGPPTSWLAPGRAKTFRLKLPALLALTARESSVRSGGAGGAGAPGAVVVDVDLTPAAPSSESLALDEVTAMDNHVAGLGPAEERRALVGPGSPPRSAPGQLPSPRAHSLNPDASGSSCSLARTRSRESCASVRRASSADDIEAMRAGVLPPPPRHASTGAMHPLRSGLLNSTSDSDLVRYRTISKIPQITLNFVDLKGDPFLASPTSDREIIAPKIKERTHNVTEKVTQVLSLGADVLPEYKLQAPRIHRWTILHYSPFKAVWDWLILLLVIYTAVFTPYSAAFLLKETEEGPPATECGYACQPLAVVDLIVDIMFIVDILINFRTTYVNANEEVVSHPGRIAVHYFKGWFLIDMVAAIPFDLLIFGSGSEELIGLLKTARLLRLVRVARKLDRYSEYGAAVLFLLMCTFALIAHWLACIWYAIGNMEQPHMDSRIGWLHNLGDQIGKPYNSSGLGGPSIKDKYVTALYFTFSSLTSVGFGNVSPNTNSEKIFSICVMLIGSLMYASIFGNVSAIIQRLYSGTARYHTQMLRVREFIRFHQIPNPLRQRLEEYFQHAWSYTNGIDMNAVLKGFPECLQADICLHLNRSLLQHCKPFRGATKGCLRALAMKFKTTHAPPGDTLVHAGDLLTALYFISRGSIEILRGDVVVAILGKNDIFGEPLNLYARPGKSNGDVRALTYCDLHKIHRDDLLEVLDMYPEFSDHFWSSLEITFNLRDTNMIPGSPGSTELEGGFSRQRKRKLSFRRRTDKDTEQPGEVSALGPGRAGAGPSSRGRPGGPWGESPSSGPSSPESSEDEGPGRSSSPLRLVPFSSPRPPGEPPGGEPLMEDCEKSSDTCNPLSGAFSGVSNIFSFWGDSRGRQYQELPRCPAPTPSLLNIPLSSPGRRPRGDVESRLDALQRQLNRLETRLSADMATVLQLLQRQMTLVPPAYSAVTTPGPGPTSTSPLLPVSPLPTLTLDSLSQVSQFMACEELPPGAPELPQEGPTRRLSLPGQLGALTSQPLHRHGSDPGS
Chain of Glucocorticoid receptor (Homo sapiens) (P04150 whole entry, looked up): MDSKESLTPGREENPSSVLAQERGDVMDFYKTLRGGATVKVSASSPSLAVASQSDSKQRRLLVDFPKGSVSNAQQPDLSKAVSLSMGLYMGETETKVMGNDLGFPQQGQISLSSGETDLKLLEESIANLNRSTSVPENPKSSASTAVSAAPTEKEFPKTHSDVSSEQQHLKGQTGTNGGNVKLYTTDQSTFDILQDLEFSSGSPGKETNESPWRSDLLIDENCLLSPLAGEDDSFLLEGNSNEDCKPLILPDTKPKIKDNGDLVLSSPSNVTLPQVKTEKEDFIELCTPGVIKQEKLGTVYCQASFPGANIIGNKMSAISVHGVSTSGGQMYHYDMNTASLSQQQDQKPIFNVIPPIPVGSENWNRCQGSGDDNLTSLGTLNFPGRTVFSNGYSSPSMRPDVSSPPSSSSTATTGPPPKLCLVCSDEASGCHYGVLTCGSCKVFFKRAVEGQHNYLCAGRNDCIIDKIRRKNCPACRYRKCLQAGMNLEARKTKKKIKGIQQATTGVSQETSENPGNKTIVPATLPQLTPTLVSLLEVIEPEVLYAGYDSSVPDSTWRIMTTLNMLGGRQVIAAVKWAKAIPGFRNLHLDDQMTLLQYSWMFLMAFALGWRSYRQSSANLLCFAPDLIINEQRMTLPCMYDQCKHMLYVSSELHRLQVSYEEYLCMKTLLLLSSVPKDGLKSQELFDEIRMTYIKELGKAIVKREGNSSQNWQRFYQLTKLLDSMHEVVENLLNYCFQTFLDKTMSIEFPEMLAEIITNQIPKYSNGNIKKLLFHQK
Chain of Thyroid hormone receptor beta (Homo sapiens) (P10828 whole entry, looked up): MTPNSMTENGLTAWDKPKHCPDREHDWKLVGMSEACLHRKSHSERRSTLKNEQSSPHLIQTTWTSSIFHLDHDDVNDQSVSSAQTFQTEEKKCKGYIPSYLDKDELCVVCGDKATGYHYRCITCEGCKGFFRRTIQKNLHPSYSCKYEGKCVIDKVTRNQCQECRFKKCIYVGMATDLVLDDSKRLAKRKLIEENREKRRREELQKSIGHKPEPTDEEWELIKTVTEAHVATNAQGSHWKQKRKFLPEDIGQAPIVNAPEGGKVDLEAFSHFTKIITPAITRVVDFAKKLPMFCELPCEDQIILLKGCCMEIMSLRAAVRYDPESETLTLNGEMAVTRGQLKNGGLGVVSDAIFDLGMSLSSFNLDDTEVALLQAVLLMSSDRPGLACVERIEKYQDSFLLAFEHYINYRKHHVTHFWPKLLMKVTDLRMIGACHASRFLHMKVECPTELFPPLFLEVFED

For the molecule `C=Cc1cccc(C)c1`, the Potency in assay [1] is > 92 µM (inactive). For the same molecule, the Potency result in [2], in assay [4], in assay [5], in assay [6], in [8] and in assay [10] was “inactive” throughout. In addition, in assay [12], the Potency result was “inactive”. In addition, the molecule was called inactive in [3]. In assay [7], the activation is -2.15% (inactive). In [9], the max response is -23.4%. Also, the activity change % (negative = inhibition) in [11] was -8.39% (inactive).

Take `CCCCOC(=O)COc1ccc(Cl)cc1Cl`: the Potency in [1] is > 92 µM (inactive). The Potency result in assay [13], in [14], in [4], in assay [15], in [5] and in assay [6] was “inactive” throughout. Further, the Potency result in [16] and in assay [10] was “inactive” each time. In addition, in assay [3], the outcome was inactive. In assay [11], the activity change % (negative = inhibition) is 7.32% (inactive) and -4.27% (inactive).

As for `Oc1ccc(O)c2c(O)cccc12`, the Potency in assay [17] was > 92 µM (inactive). In addition, the Potency result in assay [18], in [14] and in assay [15] was “inactive” throughout. Moreover, in assay [3], the outcome was inactive. In addition, in assay [11], the activity change % (negative = inhibition) is -24.9% (inactive).

As for `Cc1c2ccccc2c(C)c2c1ccc1ccccc12`, the Potency in assay [17] was 13.8 µM (active). For the same molecule, the result in assay [3] was inactive. For the same molecule, the Potency result in assay [19], in assay [4], in [15], in assay [5], in assay [20] and in [6] was “inactive” each time. The Potency result in assay [16] and in assay [12] was “inactive” throughout.

In the case of `CCCCCCCC/C=C\CCCCCCCC(=O)N(CCO)CCO`, the Potency in [17] is > 92 µM (inactive). Also, the Potency entry in assay [18], in assay [13], in [14], in [4], in assay [15] and in [5] was “inactive” each time. The Potency entry in assay [16] was “inactive”. The call in assay [3] was inactive. The max response in assay [9] amounted to 92.2%.

Turning to `Nc1ccc(N)c(Cl)c1`, the Potency is > 92 µM (inactive) in assay [17] and 39.8 µM (active) in assay [14]. Further, the Potency entry in [18], in [19], in [20] and in assay [12] was “inactive” each time. Moreover, in [9], the max response was -6.58%. The activity change % (negative = inhibition) in assay [11] was -7.72% (inactive).

`c1ccc2ncccc2c1`: the Potency in assay [1] is > 92 µM (inactive). Moreover, the Potency entry in assay [2], in [14], in assay [19], in assay [4], in [5] and in [20] was “inactive” in each case. In addition, the Potency result in assay [6], in assay [8] and in assay [12] was “inactive” each time. For the same molecule, the max response in assay [9] was 41.8%. In addition, in [11], the activity change % (negative = inhibition) was 3.38% (inactive).

On to `CN(C)c1ccc(Cc2ccc(N(C)C)cc2)cc1`, for which the Potency in [1] was > 92 µM (inactive). Also, the Potency result in assay [13], in assay [14], in assay [19], in assay [4], in [15] and in assay [16] was “inactive” each time. Further, the Potency entry in assay [8] and in [10] was “inactive” in each case. Besides, the max response in assay [9] is 11.4% and 3.82%.

As for `COc1ccc([N+](=O)[O-])cc1N`, the Potency entry in assay [18], in assay [13], in [14], in assay [19], in assay [4] and in [15] was “inactive” in each case. In addition, the Potency entry in assay [16], in assay [8] and in assay [12] was “inactive” throughout. Besides, the outcome in assay [3] was inactive. Moreover, the activation in assay [7] was 2.11% (inactive) and 1.38% (inactive). In addition, the max response in assay [9] was 74.5% and 5.37%.
